# Source: PubChem (National Center for Advancing Translational Sciences (NCATS))
# This is a sample that favours compounds with a hit; in the whole collection about 19% have one here.
# HT1080 IDH1KD tx: qHTS for induction of synthetic lethality in tumor cells producing 2HG: qHTS for the HT-1080-IDH1KD cell line | HT-1080 IDH1 knockdown viability, ATP luminescence, 48 h | Potency, µM (top dose mostly 46.1 µM), for inactives: at the highest dose activity, negative = toxicity, actives largely listed as cytotoxic | actives 2% (n = 360,000);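 note: potency is the fitted concentration of half-maximal effect; 0% = DMSO wells and -100% = cell-free medium wells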
#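 Cytotoxicity counter-line: IDH1KD HT-1080, 48 h, CellTiter-Glo. Curves classed by r2, magnitude and activity.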
# DT40 TDP1 CPT: qHTS for Inhibitors of human tyrosyl-DNA phosphodiesterase 1 (TDP1): qHTS in cells in presence of CPT; Potency, µM (top dose mostly 46.2 µM), for inactives: at the top dose activity change, negative = growth inhibition, hits mostly inhibitors; chicken DT40 Tdp1-/-;hTDP1 cells + 20 nM CPT, ATP luminescence, 48 h; actives 12% (n = 420,000); AID 686979, 2013; note: potency is the fitted concentration of half-maximal effect; nearly all actives have a fitted effect of over 55% in size
#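 Cell growth measured by CellTiter-Glo luminescence after a minimum 48 h, 37 C compound exposure with 20 nM CPT in Tdp1-knockout DT40 cells stably expressing hTDP1, seeded 400/well; qHTS titration format.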
# HT1080-NT tox: qHTS for induction of synthetic lethality in tumor cells producing 2HG: qHTS for the HT-1080-NT fibrosarcoma cell line. HT-1080-NT fibrosarcoma viability, CellTiter-Glo ATP luminescence, 48 h. actives 1.6% (n = 360,000). Potency, µM (highest dose often 46.1 µM), without a hit: at the highest dose activity, negative = less viability, hits mostly cytotoxic;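 note: NT is the 2HG producing partner of a matched IDH1 knockdown line; potency is the fitted concentration of half-maximal effect; 0% = DMSO-treated cells and -100% = media-only wells without cells; nearly all actives have a fitted effect of over 55% in size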
#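 Viability by CellTiter-Glo luminescence after 48 h compound exposure at 37C of HT-1080-NT cells (750/well, RPMI, 5% FBS). % activity scaled between DMSO wells and medium-only wells, then curve-fitted and categorized by curve class.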
# TDP1 cell noCPT: qHTS for Inhibitors of human tyrosyl-DNA phosphodiesterase 1 (TDP1): qHTS in cells in absence of CPT | DT40 Tdp1-/- hTDP1 cells, no CPT, ATP luminescence, 48 h | Potency, µM (series often up to 46.2 µM), for the others: top-dose activity change, negative = growth inhibition, most hits filed as inhibitors | actives 15% (n = 420,000); note: potency is the fitted concentration of half-maximal effect; nearly all actives have a fitted effect of over 55% in size
#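 Chicken DT40 Tdp1-/- cells complemented with human TDP1, screened without camptothecin (DMSO vehicle only), 400 cells/well. Compounds pin-transferred, cells incubated at 37 °C for at least 48 hr. Growth read as ATP-dependent luminescence (CellTiter-Glo, 30 min at RT).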
# IL-1B inflam inh: qHTS for Inhibitors of Inflammasome Signaling: IL-1-beta AlphaLISA Primary Screen | THP-1 LPS/ATP IL-1B secretion, AlphaLISA, 16 h; hits give low values | activity change, % at 57.5 µM | actives 4.7% (n = 360,000); in the data active = activity change below about -50%; inconclusive = mostly about -30% to -49%
#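 Secreted IL-1B measured by AlphaLISA bead assay after 16 h compound exposure of THP-1 cells; compounds (final up to 57.5 uM) added 1 h before LPS (250 ng/mL) and ATP (1.25 mM) stimulation; lower signal means less secretion.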
# An asterisk follows results filed as active; ? = inconclusive; · = no result given; [ ] = remark or other dose. Unless noted, calls come from the whole dose curve; as a rule, active = well fitted curve in the direction sought with a large enough effect; inconclusive = small, poorly fitted or top-dose-only effect, or another doubt; inactive = no such curve, though single readings can be large; an effect the other way counts as inactive or inconclusive. Unless noted, % is set by controls: 0 for no effect and ±100 for the full control effect.
SMILES,HT1080 IDH1KD tx,DT40 TDP1 CPT,HT1080-NT tox,TDP1 cell noCPT,IL-1B inflam inh
C[C@@H]1COC(=O)CCC/C=C\C[C@@H](CC(=O)N(CCO)Cc2ccccc2)C(=O)N1,10%,5%,6%,-6%,33
CN1C(=O)C2(c3ccccc31)N(C)CC(c1ccccc1)C21SC(=S)N(Cc2ccco2)C1=O (centres undefined),4%,?,6%,9.2µM*,0
O=c1c(-c2nc3ccccc3s2)cccn1Cc1ccc(Cl)c(Cl)c1,-13%,1%,-2%,-1%,40
CCc1ccc(CCN2C(=O)c3ccccc3C2=O)nc1,?,-3%,28%,0%,26
O=C(NCc1ccccc1)NC12CC3CC(CC(C3)C1)C2,-5%,15µM*,3%,21µM*,-1
Cc1ccc(-c2csc(N3CCC[C@@H]3C(=O)NCCn3c(-c4ccncc4)nc4ccccc43)n2)cc1,-23%,?,-29%,13µM*,?
N#CC1=C(N)NC(SCC(=O)Nc2ccccc2)=C(C#N)C12CCCC2,-2%,?,-5%,?,-15
O=C(Nc1ccc(-c2nc3ccccc3o2)cc1)c1cc(-n2cnnc2)ccc1Cl,-2%,18µM*,-13%,?,?
Cc1ccc(CC(=O)N(C)CC(=O)Nc2ccc(N3CCOCC3)cc2)cc1C,3%,13µM*,-2%,-20%,2
Cc1cccc(C(=O)NN(C)c2nc(-c3ccccc3)nnc2C(F)(F)F)c1,1%,21µM*,3%,2.6µM*,5
COc1cc2c(cc1OC)CN(C(=O)c1cccc(S(=O)(=O)N3CCc4ccccc43)c1)CC2,-29%,21µM*,-2%,16µM*,?
Cc1ccc(NC(=O)CSC2=C(C#N)C(c3ccco3)C3=C(CCCC3=O)N2)cc1 (centres undefined),4%,-24%,-2%,?,-52*
COc1ccc2[nH]c(=O)c(CN(CCc3ccccc3)Cc3nnnn3CC3CCCO3)cc2c1 (centres undefined),-7%[9.24 µM],6.5µM*,?,29µM*,-17
Cn1c(=O)c2ccccc2n2c(=S)[nH]nc12,10%,-4%,11%,-14%,27
COCC(=O)N1CCC[C@@]2(CCN(Cc3nccs3)C2)C1,·,3%,·,3%,·
COc1ccc(NC(=O)c2cccc(F)c2)cc1Cl,1%,-5%,1%,-10%,-23
O=C1NC(=O)C(c2ccc(F)cc2)N1 (centres undefined),5%,-4%,10%,2%,8
COc1ccc(CC(=O)N(C)CC(=O)Nc2cccc(F)c2)cc1S(=O)(=O)N1CCOCC1,16%,3%,-1%,0%,1
CCOc1ccc(NS(=O)(=O)c2ccc3[nH]cc(C(=O)NC(C)CC)c(=O)c3c2)cc1 (centres undefined),-30%,?,-18%,21µM*,-13
CN(C)Cc1cc(C(F)(F)F)ccc1C(O)(c1ccccc1)c1ccccc1,-2%,?,-15%,?,-75*
COc1cccc(CNC(=O)Cn2ncc3c4ccccc4n(Cc4ccccc4)c3c2=O)c1,·,-17%,·,-28%,·
COc1ccc(-c2[nH]nc3nc(-c4cc(Br)ccc4OC)cc(C(=O)O)c23)cc1,·,1%,·,-3%,·
Cc1cccc(NC(=O)c2cnn3ccccc23)c1C,?,1.6µM*,-21%,2.1µM*,-53*
C[C@]12CCC(O)CC1CCC1C2CC[C@]2(C)C(c3cc(C(F)(F)F)n[nH]3)CCC12 (some centres undefined),0%,?,0%,13µM*,20
CN(c1nc2c(c(=O)n(C)c(=O)n2C)n1CC(=O)c1ccccc1)C1CCCCC1,-1%[9.24 µM],?,-6%,23µM*,-1
SMILES,HT1080 IDH1KD tx,DT40 TDP1 CPT,HT1080-NT tox,TDP1 cell noCPT,IL-1B inflam inh
CCCCCCCCN1C(=O)[C@H](CC(=O)N2CCCCC2)C[C@@]2(C(=O)OC)CCCCC=C12,?,?,?,26µM*,?
CCOC(=O)C1=CCN(S(=O)(=O)c2ccccc2Cl)C1c1ccccc1 (centres undefined),-15%,?,-11%,23µM*,42
O=P(C(=NCCO)NO)(N1CCOCC1)N1CCOCC1,12%,-15%,6%,5%,11
Cc1cccc(N2CCN(C(=O)c3cn4ccccc4n3)CC2C)c1 (centres undefined),-19%,10%,5%,-8%,5
CCOC(=O)C1CCN(CC(=O)N2CCCc3c2c(=O)oc2ccc(OCc4ccccc4)cc32)CC1,·,-22%,·,-22%,·
CCOc1ccc(-n2cc(C(=O)Nc3cccc(C)n3)c3cc(OC)c(OC)cc3c2=O)cc1,-7%,?,-4%,26µM*,-11
CCOCCCn1c(SCC(=O)Nc2ccccc2)nc2ccccc2c1=O,-1%,?,-12%,?,-10
Cc1cc(C)n(-c2ncc(C#N)cn2)n1,8%,3%,5%,-1%,8
C=CC[C@H](CC(=O)N(CCO)Cc1ccccc1)C(=O)N[C@@H](C)COC(=O)[C@@H](CC=C)Cc1ccc(F)cc1,-8%,16µM*,-2%,?,-20
CCOC(=O)c1ccc(NC(=S)N(CCCN2CCCCCC2)Cc2ccco2)cc1,?,?,?,?,-66*
COC(=O)c1cc(S(=O)(=O)Nc2cccc(-c3ccno3)c2)c[nH]1,-5%,12µM*,2%,7.3µM*,26
O=C(NN1C(=O)c2ccccc2NC1c1ccccn1)c1ccccc1 (centres undefined),12%,16µM*,10%,?,11
CCOc1ccccc1CNC(=O)CCc1c(C)nn(-c2ccc(N3CCCCC3)nn2)c1C,·,?,·,21µM*,·
CCCn1ccc2c(OCC(=O)Nc3ccc(C(F)(F)F)cc3)cccc2c1=O,·,-12%,·,?,·
O=C(Nc1ccc(OCC(F)(F)C(F)F)c(C(F)(F)F)c1)c1ccccc1,?,23µM*,?,23µM*,?
Cc1cnc(NC(=O)Cc2ccccc2Cl)s1,-7%,3.3µM*,0%,3.3µM*,-15
CC1CCN(Cc2c(O)ccc3c(=O)c(Oc4ccccc4Cl)c(C(F)(F)F)oc23)CC1,·,?,·,21µM*,·
CCOC(=O)C1CCCN(C(=O)Nc2cccc(Cl)c2)C1 (centres undefined),-14%,?,6%,-20%,28
O=C(Cc1n[nH]c(=O)c2ccccc12)OCC(=O)c1ccc2c(c1)OCCO2,8.2µM*,0.92µM*,?,1.3µM*,64
